The campaign covered roughly 13,000 compounds. About 3,200 (25%) showed an effect of 50% or more. The list shows a part of the results.
What follows are molecules tested on P. falciparum stage V gametocytes. Conditions: 48 h, 5 µM; inhibitor.
Parameters: BacTiter-Glo ATP luminescence viability of purified stage V gametocytes in 384-well plates, per cent inhibition versus DMSO

Structure (SMILES)	% Inhibition [%]
CCCc1cc(Cc2cnc(N)nc2N)cc(OCCCCCC(=O)O)c1OC [TCMDC-137182]	2.989
O=C(/C=C/c1ccc(Cl)c(Cl)c1)NCCCCCN1CCC(NC(=O)Nc2ccc(Br)cc2)CC1 [TCMDC-135728]	5.216
CCNc1cc(C(=O)N[C@@H](Cc2ccccc2)[C@H](O)CN[C@H]2CCc3ccccc32)cc(N2CCCC2=O)c1 [TCMDC-138917]	52.85
CN1CCN(c2ccc(-c3cc(-c4cc(F)c(F)c(F)c4)cnc3N)cc2)CC1 [TCMDC-133345]	-8.308
CCNc1cc(C(=O)N[C@@H](Cc2ccccc2)[C@H](O)CNC2CCC(C(C)(C)C)CC2)cc(N2CCCC2=O)c1 (stereo partly drawn) [TCMDC-138903]	47.86
CN1CCN(CC(=O)Nc2ccc(-c3ccc(-c4nc5ccccc5[nH]4)s3)cc2)CC1 [TCMDC-136971]	-13.63
CC(C)NCc1ccc(-c2ccc(-c3nc4ccc(C(F)(F)F)cc4[nH]3)cc2)cc1 [TCMDC-132741]	-41.38
CN1CCC(NCc2cccc(-c3cccc(-c4nc5ccc(C(F)(F)F)cc5[nH]4)c3)c2)CC1 [TCMDC-132735]	38.83
COc1ccc(CNCc2ccccc2)cc1-c1ccc(S(=O)(=O)NCCN2CCCC2)c(F)c1 [TCMDC-132265]	101.3
Cc1cccc(CC2CC(=O)N(c3ccc([N+](=O)[O-])cc3)C2=O)c1 (stereo not drawn) [TCMDC-125732]	-3.627
CC[C@H]1C[N+]2([O-])CC[C@@H]1C[C@H]2[C@H](O)c1cc(-c2ccccc2)nc2ccc(OC)cc12 [TCMDC-141330]	6.04
Clc1ccc2nc(-c3cccnc3)[nH]c2c1 [TCMDC-142012]	6.492
Cc1cc(N[C@@H](CC(C)C)C(=O)NCCc2ccccc2)nc(NCc2ccccc2C)n1 [TCMDC-134911]	-9.933
CCCCCN1CCN(Cc2cccc(NC(=O)c3ccc(Cl)c(Cl)c3)c2)CC1 [TCMDC-134616]	-65.82
O=C(NCc1ccc(Cl)c(Cl)c1)[C@H]1CNCCN1C(=O)c1ccccc1 [TCMDC-141240]	16.71
CCNc1cc(C(=O)N[C@@H](Cc2ccccc2)[C@H](O)CNC23CC4CC(CC(C4)C2)C3)cc(N2CCCCS2(=O)=O)c1 [TCMDC-135352]	40.45
O=C(/C=C/c1ccc(Cl)c(Cl)c1)NCCCCCN1CCC(NC(=O)Nc2cccc(F)c2)CC1 [TCMDC-135704]	-72.87
COc1ccc(C(=O)Nc2ccc(Cl)cc2C(=O)Nc2ccncc2)cc1 [TCMDC-123739]	84.9
N#Cc1cccc(C(=O)Nc2ccc(-c3ccc(CN4CCCC4)cc3)cc2)c1 [TCMDC-132596]	64.33
COc1ccc(-c2nc3c(N)nc(N)nc3nc2C(C)C)cc1 [TCMDC-132109]	-10.94
OCc1c(Cl)cc(Cl)cc1CNCCCNc1nc2ccccc2[nH]1 [TCMDC-140012]	-23.66

Structure (SMILES)	% Inhibition [%]
Cc1ccc(Nc2nc(C)cc(NCc3ccc(-n4ccnc4)cc3)n2)cc1 [TCMDC-133454]	13.72
CN1CCN(c2nsc3ccc(-c4ccc(NC(=O)Nc5ccccc5)cc4)cc23)CC1 [TCMDC-133437]	50.88
COc1cccc(C(=O)NCCc2cccc(Cl)c2)c1Oc1ccccc1 [TCMDC-141237]	-16.09
C[C@H](NC(=O)c1c(CN2CCN(C(=O)C(C)(C)C)CC2)c(-c2cccs2)nc2ccccc12)C1CCCCC1 [TCMDC-141723]	-7.5
CSc1ccc(CN2CCC(NC(=O)c3ccc(-c4cccc(C(F)(F)F)c4)s3)CC2)cc1 [TCMDC-134340]	5.591
O=c1[nH]c2ccc(Nc3nccc(NCCc4ccccc4)n3)cc2[nH]1 [TCMDC-136805]	-64.58
COc1ccc(C2CC(=O)C3=C(C2)NC(C)=C(C(=O)OC2CCCC2)C3c2cccc(O)c2)cc1 (stereo not drawn) [TCMDC-125631]	10.18
C[C@H](Cc1ccc(OCCCCCCOc2ccc(C[C@@H](C)NC(=O)[C@H](O)c3cccc(Cl)c3)cc2)cc1)NC[C@H](O)c1cccc(Cl)c1 [TCMDC-131571]	-3.505
Cc1nc(C)c(CC(=O)Nc2ccc(-c3cccc(-c4nc5c(C)cccc5[nH]4)c3)cc2)s1 [TCMDC-136998]	88.79
O=C(NCCCCCN1CCC(c2c[nH]c3ccccc23)CC1)Nc1ccc(I)cc1 [TCMDC-139165]	-24.33
CCCCC/C=C/C(=O)NC1CCC(CN2CCC(c3c[nH]c4ccccc34)CC2)CC1 (stereo not drawn) [TCMDC-139709]	109.3
CCc1cn2c3c(cc(C(=O)N[C@@H](Cc4ccccc4)[C@H](O)CNC4CCOCC4)cc13)N(C)S(=O)(=O)C2 [TCMDC-135394]	4.179
O=C(/C=C/c1cc(F)c(F)cc1F)N1CCC(CN2CCC(c3c[nH]c4ccccc34)CC2)CC1 [TCMDC-140383]	-20.73
CC1Cc2ccccc2N1CC(=O)Nc1cc(C(F)(F)F)ccc1-n1cncn1 (stereo not drawn) [TCMDC-124870]	-73.33
c1ccc(CN2CCc3cc4nccc(N5CCNCC5)c4cc32)cc1 [TCMDC-140118]	-20.01
COc1ccc2nc3cc(Cl)ccc3c(NCCCCNc3c4ccc(Cl)cc4nc4ccc(OC)cc34)c2c1 [TCMDC-138218]	112.4
COc1ccc2nccc([C@@H](O)CN3CCC(NCc4nc5cc(F)ccc5o4)CC3)c2c1 [TCMDC-140783]	-5.365
CC(C)(C)CC(C)(C)c1ccc(O)c(CNC2CCCCC2)c1 [TCMDC-137604]	41.75
COc1cc2nc(NCCn3cccn3)nc(NCCc3ccccc3)c2cc1OC [TCMDC-135472]	50.26
CS(=O)(=O)c1ccc(-c2cncc(Nc3cccc([N+](=O)[O-])c3)c2)cc1 [TCMDC-136669]	44.65
CN1CCN(c2ccnc3cc4c(cc23)N(C(=O)Nc2ccc3c(c2)CCCC3=O)CC4)CC1 [TCMDC-139372]	0.5076

Source: article PMC4552634, “A New Set of Chemical Starting Points with Plasmodium falciparum Transmission-Blocking Potential for Antimalarial Drug Discovery” (PLoS ONE, 2015)
